Holding throughout (assay): DAPPL (digital affinity profiling via proximity ligation, sequencing); 10 mM Tris-HCl pH 7.5, 50 mM NaCl, 1 mM DTT, 4% glycerol, room temperature, 30 min; GST-TFs on glutathione beads, 16-mer random dsDNA library, 0.1% formaldehyde crosslink after washing; high values mean tight binding
One test deals with T1, FEV (Homo sapiens, UniProt Q99581 1-238).
T1 sequence: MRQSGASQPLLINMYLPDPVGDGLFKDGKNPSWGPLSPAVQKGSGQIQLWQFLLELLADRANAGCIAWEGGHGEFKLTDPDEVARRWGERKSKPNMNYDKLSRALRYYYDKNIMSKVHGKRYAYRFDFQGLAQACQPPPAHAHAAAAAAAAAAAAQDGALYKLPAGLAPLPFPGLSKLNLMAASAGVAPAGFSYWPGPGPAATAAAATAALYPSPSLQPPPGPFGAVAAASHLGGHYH
As to conditions: protein: recombinant; tags: N-terminal GST; dsDNA, one strand shown. The method in brief:
(§1)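 Binding signal is defined as a hexamer's read frequency for one factor over its frequency for the tag-only sample. To obtain reads, GST-fused human transcription factors were expressed in yeast, captured on glutathione beads, barcoded with DNA and pooled with that sample. Pools met 200 nmole of a 16-mer random double-stranded DNA library in Tris/NaCl/DTT/glycerol buffer for 30 min at room temperature before washing, 0.1% formaldehyde crosslinking, proximity ligation (BsaI/T4 ligase, 1 h, 37 °C), PCR and Illumina NextSeq500 sequencing.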

The next test has as its target ETV5 (Homo sapiens, UniProt P41161 1-510). The note with it: protein: recombinant; tags: N-terminal GST; dsDNA, one strand shown. A digest of the protocol: as §1
A further test addresses HSF1 (Homo sapiens, UniProt Q00613 1-529). As to conditions: protein: recombinant; tags: N-terminal GST; chain copies: 3; dsDNA, one strand shown. The method in brief: as §1
The next test addresses T2, SPIC (Homo sapiens, UniProt Q8N5J4 1-248).
T2 sequence: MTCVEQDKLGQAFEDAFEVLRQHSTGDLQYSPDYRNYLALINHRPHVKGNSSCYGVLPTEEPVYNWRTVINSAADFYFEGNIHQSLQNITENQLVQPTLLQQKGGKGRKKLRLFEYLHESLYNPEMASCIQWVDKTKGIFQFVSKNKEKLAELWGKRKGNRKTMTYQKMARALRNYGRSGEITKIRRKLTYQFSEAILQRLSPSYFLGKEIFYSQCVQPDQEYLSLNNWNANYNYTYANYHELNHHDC
As to conditions: protein: recombinant; tags: N-terminal GST; dsDNA, one strand shown. A digest of the protocol: as §1

The target of another test is ELF4 (Homo sapiens, UniProt Q99607 1-663). The note with it: protein: recombinant; tags: N-terminal GST; dsDNA, one strand shown. A digest of the protocol:
as §1

In a further test the target is T3, ELK4 (Homo sapiens, UniProt P28324-2 1-405).
T3 sequence: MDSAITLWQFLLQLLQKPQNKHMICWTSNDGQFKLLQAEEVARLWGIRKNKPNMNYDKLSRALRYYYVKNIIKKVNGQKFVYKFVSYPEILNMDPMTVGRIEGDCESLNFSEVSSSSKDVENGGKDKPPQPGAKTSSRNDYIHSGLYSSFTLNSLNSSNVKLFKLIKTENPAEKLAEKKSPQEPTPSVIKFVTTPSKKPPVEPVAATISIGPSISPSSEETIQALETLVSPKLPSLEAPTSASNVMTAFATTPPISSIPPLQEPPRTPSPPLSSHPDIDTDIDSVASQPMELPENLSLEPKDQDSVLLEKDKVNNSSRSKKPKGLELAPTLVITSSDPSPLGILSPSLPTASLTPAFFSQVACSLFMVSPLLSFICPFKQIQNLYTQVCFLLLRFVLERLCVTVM
The note with it: protein: recombinant; tags: N-terminal GST; dsDNA, one strand shown. A digest of the protocol: as §1

For the next test, the target named is T4, ETV2 (Homo sapiens, UniProt O00321 1-342).
T4 sequence: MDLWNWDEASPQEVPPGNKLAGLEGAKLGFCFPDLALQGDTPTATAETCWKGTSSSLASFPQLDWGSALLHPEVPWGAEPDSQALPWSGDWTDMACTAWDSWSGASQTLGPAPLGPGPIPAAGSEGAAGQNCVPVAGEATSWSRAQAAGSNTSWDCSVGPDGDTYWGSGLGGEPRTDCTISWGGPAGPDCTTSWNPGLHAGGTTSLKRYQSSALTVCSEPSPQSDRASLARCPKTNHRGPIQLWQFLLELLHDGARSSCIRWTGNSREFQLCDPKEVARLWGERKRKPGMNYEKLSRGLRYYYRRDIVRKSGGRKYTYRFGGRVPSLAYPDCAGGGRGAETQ
The note with it: protein: recombinant; tags: N-terminal GST; dsDNA, one strand shown. A digest of the protocol: as §1

Another test has as its target T5, ELF3 (Homo sapiens, UniProt P78545 1-371).
T5 sequence: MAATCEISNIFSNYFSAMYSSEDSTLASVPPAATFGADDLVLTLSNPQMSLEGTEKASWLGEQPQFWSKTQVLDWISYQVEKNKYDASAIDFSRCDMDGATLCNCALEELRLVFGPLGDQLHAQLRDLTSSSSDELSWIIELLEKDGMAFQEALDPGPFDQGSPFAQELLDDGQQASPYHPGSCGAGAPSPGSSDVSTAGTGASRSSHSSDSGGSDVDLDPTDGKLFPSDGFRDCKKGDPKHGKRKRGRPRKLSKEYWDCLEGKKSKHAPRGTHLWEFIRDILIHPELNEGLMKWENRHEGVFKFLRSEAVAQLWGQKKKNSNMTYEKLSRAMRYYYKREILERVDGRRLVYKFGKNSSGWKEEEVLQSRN
The note with it: protein: recombinant; tags: N-terminal GST; dsDNA, one strand shown. A digest of the protocol:
as §1

A further test concerns the target CRX (Homo sapiens, UniProt O43186 1-299). As to conditions: protein: recombinant; tags: N-terminal GST; dsDNA, one strand shown. A digest of the protocol: as §1
For the next test, the target named is ETV1 (Homo sapiens, UniProt P50549 1-477). As to conditions: protein: recombinant; tags: N-terminal GST; dsDNA, one strand shown. The method in brief:
as §1

The target of the next test is T6, ERF (Homo sapiens, UniProt P50548 1-548).
T6 sequence: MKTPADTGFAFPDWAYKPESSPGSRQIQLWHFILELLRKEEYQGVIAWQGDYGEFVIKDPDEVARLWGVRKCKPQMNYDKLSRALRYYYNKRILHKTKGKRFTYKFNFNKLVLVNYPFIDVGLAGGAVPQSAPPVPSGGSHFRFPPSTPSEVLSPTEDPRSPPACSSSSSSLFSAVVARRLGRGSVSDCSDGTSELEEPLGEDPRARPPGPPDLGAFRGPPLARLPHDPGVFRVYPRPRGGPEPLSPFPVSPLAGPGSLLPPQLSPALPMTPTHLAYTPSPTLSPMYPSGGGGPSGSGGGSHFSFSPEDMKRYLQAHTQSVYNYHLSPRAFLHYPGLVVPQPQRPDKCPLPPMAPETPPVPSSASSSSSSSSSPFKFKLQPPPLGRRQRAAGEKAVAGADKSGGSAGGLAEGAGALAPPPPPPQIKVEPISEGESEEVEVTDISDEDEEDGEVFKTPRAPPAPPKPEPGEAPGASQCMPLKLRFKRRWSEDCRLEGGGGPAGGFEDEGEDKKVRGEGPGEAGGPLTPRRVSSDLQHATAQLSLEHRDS
The note with it: protein: recombinant; tags: N-terminal GST; dsDNA, one strand shown. A digest of the protocol: as §1

The next test deals with T7, ETV3L (Homo sapiens, UniProt Q6ZN32 1-361).
T7 sequence: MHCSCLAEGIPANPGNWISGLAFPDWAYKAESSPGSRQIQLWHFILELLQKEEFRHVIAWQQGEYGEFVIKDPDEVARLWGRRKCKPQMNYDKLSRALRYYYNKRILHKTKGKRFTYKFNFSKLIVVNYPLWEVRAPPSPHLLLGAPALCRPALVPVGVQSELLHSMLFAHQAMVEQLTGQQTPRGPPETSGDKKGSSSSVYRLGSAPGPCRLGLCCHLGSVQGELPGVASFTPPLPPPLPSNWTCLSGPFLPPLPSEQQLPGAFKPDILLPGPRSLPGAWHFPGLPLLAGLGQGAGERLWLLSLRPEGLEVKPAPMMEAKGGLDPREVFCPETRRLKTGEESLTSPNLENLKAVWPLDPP
The note with it: protein: recombinant; tags: N-terminal GST; dsDNA, one strand shown. The method in brief: as §1

In the next test the target is T8, ETS2 (Homo sapiens, UniProt P15036 1-469).
T8 sequence: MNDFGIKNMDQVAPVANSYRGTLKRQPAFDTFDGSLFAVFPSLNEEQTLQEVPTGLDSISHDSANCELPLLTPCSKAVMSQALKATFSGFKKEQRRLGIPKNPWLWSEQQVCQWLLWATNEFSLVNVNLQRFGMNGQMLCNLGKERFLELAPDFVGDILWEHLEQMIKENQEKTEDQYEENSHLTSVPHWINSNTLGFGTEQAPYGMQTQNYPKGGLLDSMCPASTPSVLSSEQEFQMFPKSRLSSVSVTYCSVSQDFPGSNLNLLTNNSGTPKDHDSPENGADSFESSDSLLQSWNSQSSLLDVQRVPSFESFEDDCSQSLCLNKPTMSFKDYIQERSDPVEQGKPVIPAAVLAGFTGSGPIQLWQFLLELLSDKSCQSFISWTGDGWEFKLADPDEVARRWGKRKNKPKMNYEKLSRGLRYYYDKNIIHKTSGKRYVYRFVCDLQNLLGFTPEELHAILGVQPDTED
As to conditions: protein: recombinant; tags: N-terminal GST; dsDNA, one strand shown. The method in brief: as §1

In a further test the target is T9, SPDEF (Homo sapiens, UniProt O95238 1-335).
T9 sequence: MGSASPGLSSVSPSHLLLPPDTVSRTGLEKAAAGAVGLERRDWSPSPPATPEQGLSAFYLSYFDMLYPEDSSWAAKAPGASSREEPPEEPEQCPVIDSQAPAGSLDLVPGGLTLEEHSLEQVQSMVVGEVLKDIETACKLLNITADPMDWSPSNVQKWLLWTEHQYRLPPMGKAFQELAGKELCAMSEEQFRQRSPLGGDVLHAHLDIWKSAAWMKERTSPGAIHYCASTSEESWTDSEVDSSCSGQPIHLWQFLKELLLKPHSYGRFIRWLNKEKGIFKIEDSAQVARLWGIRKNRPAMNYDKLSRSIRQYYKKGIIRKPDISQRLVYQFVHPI
As to conditions: protein: recombinant; tags: N-terminal GST; dsDNA, one strand shown. A digest of the protocol:
as §1

The target of another test is T10, ETV7 (Homo sapiens, UniProt Q9Y603 1-341).
T10 sequence: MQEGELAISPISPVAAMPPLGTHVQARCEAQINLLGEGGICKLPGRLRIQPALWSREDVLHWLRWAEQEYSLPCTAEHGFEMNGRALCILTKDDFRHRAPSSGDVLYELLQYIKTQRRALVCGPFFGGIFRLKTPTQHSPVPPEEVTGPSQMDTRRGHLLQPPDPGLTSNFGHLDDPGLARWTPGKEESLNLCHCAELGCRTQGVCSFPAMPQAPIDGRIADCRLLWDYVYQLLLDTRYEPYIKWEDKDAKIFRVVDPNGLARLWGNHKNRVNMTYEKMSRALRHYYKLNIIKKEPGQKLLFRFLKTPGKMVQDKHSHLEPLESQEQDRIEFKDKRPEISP
The note with it: protein: recombinant; tags: N-terminal GST; dsDNA, one strand shown. The method in brief: as §1

The target in the next test is T11, ELF5 (Homo sapiens, UniProt Q9UKW6-2 1-255).
T11 sequence: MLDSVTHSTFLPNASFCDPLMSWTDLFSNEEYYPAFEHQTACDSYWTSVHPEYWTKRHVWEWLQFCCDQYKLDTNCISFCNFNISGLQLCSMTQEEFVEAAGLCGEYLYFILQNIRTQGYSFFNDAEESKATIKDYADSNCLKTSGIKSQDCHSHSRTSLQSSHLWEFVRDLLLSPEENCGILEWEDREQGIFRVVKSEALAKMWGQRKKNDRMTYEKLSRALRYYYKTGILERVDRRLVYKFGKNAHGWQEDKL
As to conditions: protein: recombinant; tags: N-terminal GST; dsDNA, one strand shown. A digest of the protocol:
as §1

A further test deals with T12, ETV3 (Homo sapiens, UniProt P41162-2 1-143).
T12 sequence: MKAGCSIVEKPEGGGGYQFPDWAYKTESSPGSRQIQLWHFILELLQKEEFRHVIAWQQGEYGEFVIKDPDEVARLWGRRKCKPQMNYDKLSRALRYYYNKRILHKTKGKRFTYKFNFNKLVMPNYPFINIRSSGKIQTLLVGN
As to conditions: protein: recombinant; tags: N-terminal GST; dsDNA, one strand shown. The method in brief: as §1

Another test concerns the target ETV6 (Homo sapiens, UniProt P41212 1-452). The note with it: protein: recombinant; tags: N-terminal GST; dsDNA, one strand shown. A digest of the protocol: as §1

Chain of ELF4 (Q99607 whole entry): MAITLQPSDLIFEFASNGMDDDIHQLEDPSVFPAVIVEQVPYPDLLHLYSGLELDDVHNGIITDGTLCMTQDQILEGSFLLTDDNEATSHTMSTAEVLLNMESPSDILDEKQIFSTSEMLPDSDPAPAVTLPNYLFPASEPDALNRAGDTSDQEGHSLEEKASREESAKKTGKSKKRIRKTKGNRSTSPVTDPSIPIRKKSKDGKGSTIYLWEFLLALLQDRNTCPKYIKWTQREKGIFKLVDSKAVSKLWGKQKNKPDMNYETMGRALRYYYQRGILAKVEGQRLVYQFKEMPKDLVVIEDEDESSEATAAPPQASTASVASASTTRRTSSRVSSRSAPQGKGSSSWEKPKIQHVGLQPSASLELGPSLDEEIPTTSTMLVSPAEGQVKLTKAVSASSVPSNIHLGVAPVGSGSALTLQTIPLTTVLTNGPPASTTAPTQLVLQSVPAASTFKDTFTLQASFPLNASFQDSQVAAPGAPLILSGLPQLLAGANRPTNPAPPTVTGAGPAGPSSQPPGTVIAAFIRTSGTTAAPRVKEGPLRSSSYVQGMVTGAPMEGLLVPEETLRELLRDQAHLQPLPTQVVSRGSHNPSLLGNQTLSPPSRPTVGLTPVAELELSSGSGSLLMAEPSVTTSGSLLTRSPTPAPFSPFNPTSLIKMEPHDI
Chain of ETV5 (P41161 whole entry): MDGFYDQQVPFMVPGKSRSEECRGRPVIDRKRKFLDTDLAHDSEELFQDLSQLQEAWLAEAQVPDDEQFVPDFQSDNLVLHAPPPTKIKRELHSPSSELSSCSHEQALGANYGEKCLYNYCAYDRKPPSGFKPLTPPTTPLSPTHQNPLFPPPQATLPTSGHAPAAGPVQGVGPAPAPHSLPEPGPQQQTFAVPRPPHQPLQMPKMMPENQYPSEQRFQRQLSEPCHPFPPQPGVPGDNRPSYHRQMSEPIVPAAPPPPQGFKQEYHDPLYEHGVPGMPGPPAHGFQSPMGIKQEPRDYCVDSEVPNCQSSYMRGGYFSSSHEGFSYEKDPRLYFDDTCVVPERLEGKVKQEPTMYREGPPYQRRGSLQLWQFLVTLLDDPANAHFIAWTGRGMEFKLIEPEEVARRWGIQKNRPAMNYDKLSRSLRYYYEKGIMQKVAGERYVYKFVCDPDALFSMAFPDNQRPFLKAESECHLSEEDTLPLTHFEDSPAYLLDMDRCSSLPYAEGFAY
Chain of ETV6 (P41212 whole entry): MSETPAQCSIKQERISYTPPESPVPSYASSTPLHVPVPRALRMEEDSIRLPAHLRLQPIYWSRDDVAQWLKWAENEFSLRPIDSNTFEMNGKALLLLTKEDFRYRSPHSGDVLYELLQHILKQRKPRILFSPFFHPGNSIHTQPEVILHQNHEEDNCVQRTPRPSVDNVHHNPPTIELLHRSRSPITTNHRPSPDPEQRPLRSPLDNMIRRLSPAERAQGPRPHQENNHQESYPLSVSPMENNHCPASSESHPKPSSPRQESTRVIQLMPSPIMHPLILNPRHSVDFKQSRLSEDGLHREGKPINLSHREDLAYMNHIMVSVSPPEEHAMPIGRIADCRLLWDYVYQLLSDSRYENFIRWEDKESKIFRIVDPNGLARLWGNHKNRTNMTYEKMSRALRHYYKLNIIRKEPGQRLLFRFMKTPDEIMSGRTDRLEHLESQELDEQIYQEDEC
Chain of ETV1 (P50549 whole entry): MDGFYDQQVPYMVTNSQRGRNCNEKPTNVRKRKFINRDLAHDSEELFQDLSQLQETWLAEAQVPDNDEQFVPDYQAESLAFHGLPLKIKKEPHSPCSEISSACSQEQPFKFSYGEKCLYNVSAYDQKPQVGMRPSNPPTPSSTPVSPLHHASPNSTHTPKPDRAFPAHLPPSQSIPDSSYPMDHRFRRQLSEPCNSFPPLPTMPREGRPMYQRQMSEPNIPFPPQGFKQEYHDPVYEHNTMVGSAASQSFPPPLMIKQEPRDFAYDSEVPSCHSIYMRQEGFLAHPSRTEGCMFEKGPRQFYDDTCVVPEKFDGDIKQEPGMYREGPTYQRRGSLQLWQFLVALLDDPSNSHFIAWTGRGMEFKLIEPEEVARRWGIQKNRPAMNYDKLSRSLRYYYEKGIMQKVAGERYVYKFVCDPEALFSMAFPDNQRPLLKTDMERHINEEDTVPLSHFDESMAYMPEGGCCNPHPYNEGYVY
Chain of HSF1 (Q00613 whole entry): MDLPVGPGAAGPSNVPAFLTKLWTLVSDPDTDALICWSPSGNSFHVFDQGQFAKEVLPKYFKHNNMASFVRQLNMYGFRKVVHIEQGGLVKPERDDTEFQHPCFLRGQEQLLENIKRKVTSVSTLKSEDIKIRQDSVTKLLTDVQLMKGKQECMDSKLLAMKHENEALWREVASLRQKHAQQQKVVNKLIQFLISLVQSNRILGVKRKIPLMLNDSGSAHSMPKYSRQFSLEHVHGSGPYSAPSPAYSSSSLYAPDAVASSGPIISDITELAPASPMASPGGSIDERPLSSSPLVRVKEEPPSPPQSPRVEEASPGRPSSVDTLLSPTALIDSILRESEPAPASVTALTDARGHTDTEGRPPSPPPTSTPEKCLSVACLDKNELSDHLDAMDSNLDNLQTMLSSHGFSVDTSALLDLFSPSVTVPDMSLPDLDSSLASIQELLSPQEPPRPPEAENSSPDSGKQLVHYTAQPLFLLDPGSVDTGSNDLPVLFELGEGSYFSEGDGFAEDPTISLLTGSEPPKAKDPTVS
Chain of CRX (O43186 whole entry): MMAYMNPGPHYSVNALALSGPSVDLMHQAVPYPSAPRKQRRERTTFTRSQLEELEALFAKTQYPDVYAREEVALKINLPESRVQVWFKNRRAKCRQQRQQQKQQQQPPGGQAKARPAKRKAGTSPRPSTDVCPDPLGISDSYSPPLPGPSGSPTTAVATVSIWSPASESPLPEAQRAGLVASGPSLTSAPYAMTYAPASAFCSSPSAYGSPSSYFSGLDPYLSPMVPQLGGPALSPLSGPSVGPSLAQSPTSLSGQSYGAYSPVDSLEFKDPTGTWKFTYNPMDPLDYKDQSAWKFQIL

For the sequence TCTGAA, the binding signal with FEV is 1.21 fold enrichment (6-mer frequency, TF over GST control); in the test with ETV5, 1.09 fold enrichment (6-mer frequency, TF over GST control); with HSF1, 1.23 fold enrichment (6-mer frequency, TF over GST control); in the test with SPIC, 1.2 fold enrichment (6-mer frequency, TF over GST control); with ELF4 it was 1.2 fold enrichment (6-mer frequency, TF over GST control); with ELK4 it was 1.14 fold enrichment (6-mer frequency, TF over GST control). In addition, the binding signal is 1.17 fold enrichment (6-mer frequency, TF over GST control) with ETV2; 1.18 fold enrichment (6-mer frequency, TF over GST control) with ELF3; 1.21 fold enrichment (6-mer frequency, TF over GST control) in the test with CRX; 1.21 fold enrichment (6-mer frequency, TF over GST control) with ETV1; 1.27 fold enrichment (6-mer frequency, TF over GST control) with ERF; 1.15 fold enrichment (6-mer frequency, TF over GST control) in the test with ETV3L. Further, the binding signal with ETS2 was 1.27 fold enrichment (6-mer frequency, TF over GST control); in the test with SPDEF, 1.23 fold enrichment (6-mer frequency, TF over GST control); with ETV7, 1.07 fold enrichment (6-mer frequency, TF over GST control); in the test with ELF5, 1.07 fold enrichment (6-mer frequency, TF over GST control); with ETV3, 1.09 fold enrichment (6-mer frequency, TF over GST control); with ETV6 it was 1.16 fold enrichment (6-mer frequency, TF over GST control).

Source of the values: PMC7862700, “An all-to-all approach to the identification of sequence-specific readers for epigenetic DNA modifications on cytosine”.
